Reference: PubChem BioAssay (NCI)
Compounds without any hit were thinned out: in the full panel of roughly 83,000, 20% have a hit.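 Step 1: grow cells in 96-well plates. Step 2: add test compound at a single concentration. Step 3: incubate 48 h. Step 4: record percent growth.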 A number with no mark means an inactive call. The source made the active and inactive calls. Rule for the calls: active = growth percent below 10; inactive = the rest.

What follows are molecules tested on MDA-MB-231 breast (assay: NCI-60 one-dose screen, 48 h (100 = growth as untreated, 0 = no growth, -100 = all killed)). Conditions: 10 µM unless noted.

Compound | growth
Cc1ccc(Cl)cc1Nc1nc(C(F)(F)F)ccc1C(=O)N/N=C/c1cccnc1 | 33.4%
Fc1ccc(-c2nn(-c3ccccc3)cc2-c2nc3ccccc3o2)cc1 | 59.1%
CCOC(=O)C(=Cc1cccc(Br)c1)C(=O)OCC | 38.1%
COc1cccc(NC(=O)Cn2cc(CN3CCN(c4ccnc5cc(Cl)ccc45)CC3)nn2)c1 | 73.9%
CCOC(=O)c1cc2c(=O)oc3ccccc3c2oc1=O | 101%
O=C(Nc1cc(Cl)ccc1O)c1ccc(Nc2ccnc(C(F)(F)F)c2)cc1 | 68.1%
C=C(C)[C@@H]1CC[C@]2(C(=O)O)CC[C@]3(C)[C@H](CC[C@@H]4[C@@]5(C)C[C@@H](Cc6cn(CCO[C@@H]7O[C@H](COC(C)=O)[C@H](OC(C)=O)[C@H](OC(C)=O)[C@H]7OC(C)=O)nn6)[C@H](O)C(C)(C)[C@@H]5CC[C@]43C)[C@@H]12 | 48.1%
CC(C)CCC[C@@H](C)[C@H]1CC[C@H]2[C@@H]3CC=C4C[C@@H](C(C(=O)O)C(=O)O)CC[C@]4(C)[C@H]3CC[C@]12C | -28.2% (active)
O=S(=O)(Nc1ccc(Cl)cc1)c1ccc(-c2cnc(C3CC3)o2)cc1 | 26.9%
C#CCOc1ccc2ncnc(Nc3ccc(NC(=O)CCl)cc3)c2c1 | -0.398% (active)
CCOC(=O)C1=C(NC)OCC1=O | 107%
COC(=O)c1c2c(c(C)[n+]([O-])c1C)C(=O)C=C(NCc1ccc(Br)cc1)C2=O | -4.67% (active)
CCN(CC)CCOc1ccc(-c2c(-c3ccccc3)c(=O)oc3ccccc23)cc1 | 88.7%
Nc1nc(=S)c2ncn(C3OC(COP(=O)(O)O)C(O)C3O)c2[nH]1 (stereo not given) | 38.7%
COc1ccc(/C=N/NC(=O)CCN2c3ccccc3Sc3ccccc32)cc1 | 76.6%
c1cnc2[nH]cc(-c3csc(-c4cn(CCCN5CCOCC5)c5ccccc45)n3)c2c1 | 27.1%
S=C1CCSC(=S)N1CCCN1C(=S)CCSC1=S | 75.3%
COc1ccc(C(=O)Nc2ncc(Cc3ccc(F)cc3)s2)cc1 | 29.6%
C=C1C(=O)O[C@H]2[C@H]1CC/C(COC(=O)NCc1cc[nH]c1)=C\CC[C@@]1(C)O[C@@H]21 | 35.4%
CN(C)CCCC1(c2ccc(F)cc2)OCc2cc(-c3cccc4[nH]ccc34)ccc21 (stereo not given) | 40.8%

Compound | growth
COC(C(=O)[C@@H](O)[C@@H](C)O)[C@@H]1Cc2cc3cc(O[C@H]4C[C@@H](O[C@H]5C[C@@H](O)[C@H](O)C(C)O5)[C@H](O)C(C)O4)c(C)c(O)c3c(O)c2C(=O)[C@H]1O[C@H]1C[C@@H](O[C@H]2C[C@@H](O[C@H]3C[C@@H](O)[C@H](OC)C(C)O3)[C@@H](O)C(C)O2)[C@H](O)C(C)O1 (stereo not given in full) | 17.2%
CCNc1cc(-c2cccc(OC(F)(F)F)c2)nc2ccc(N3CCCC3)cc12 | 15.3%
CCNc1nc(-c2ccc(Cl)c(OC)c2)c(-c2ccnc(NCCCNS(=O)(=O)c3ccc(Cl)cc3)n2)s1 | 50.9%
Cc1nc2c(=O)[nH]c(SCC(=O)Nc3cccc(F)c3)nc2[nH]c1=O | 101%
Cc1ccc(-c2nc3nc(-c4ccc(F)cc4)nc(N4CCNCC4)c3o2)cc1 | -29.1% (active)
O=C(/C=C(/C=C/c1cccc2[nH]ccc12)OB(F)F)/C=C/c1cccc2[nH]ccc12 | -10.7% (active)
Oc1c(Cl)cc(Cl)c2ccc(Cn3cc(-c4cc(C(F)(F)F)cc(C(F)(F)F)c4)nn3)nc12 | 87%
CC[C@@H](C(=O)[C@@H](C)[C@@H](O)[C@H](C)[C@@H]1O[C@@H]([C@@H](CC)C(=O)NCCc2ccc(F)cc2)CC[C@@H]1C)C1O[C@]2(C=CC(=O)[C@]3(CC[C@@](C)([C@H]4CC[C@](O)(CC)[C@H](C)O4)O3)O2)[C@H](C)C[C@@H]1C (stereo not given in full) | 13.8%
c1cc2[nH]ncc2cc1-c1nc2ccc3[nH]ncc3c2c2c1CCCC2 | 31.1%
C#CCOc1cccc(Nc2ncnc3c(NC(=O)C=C)cccc23)c1 | 26.3%
N#Cc1cnc(NCCc2ccncc2)nc1-n1cnc2ccccc21 | 76.2%
CCOC(=O)c1c(NC(=O)c2ccc(C(C)C)cc2)sc2c(CN(C)C)c(O)ccc12 | 58.4%
COc1ccc(N2CCC(=O)NC2=S)cc1 | 102%
Oc1c(Cl)cc(Cl)c2ccc(Cn3cc(-c4cc(F)cc(F)c4)nn3)nc12 | 97.9%
CO/N=C(/C)c1ccc(NC(=O)CSc2nnc(-c3ccncc3)n2-c2ccccc2)cc1 | 42.7%
O=C1c2cccnc2C(=O)c2c1c(C(=O)NCCn1ccnc1)c1ccccn21 | 13.6%
O=C1NC(=O)c2c1c1c3ccccc3ccc1c1[nH]c3ccc(Br)cc3c21 | 27.5%
Cc1ccc(-c2nc3nc(-c4ccccc4)nc(N4CCNCC4)c3o2)cc1 | -79.3% (active)
CC(C)(C)n1cc(-c2ccnc(NCCNS(=O)(=O)c3cccc(F)c3)c2)c(-c2ccccc2)n1 | 87%
Cc1c(-n2nnc(-c3nc4ccccc4s3)c2N)c(=O)n(-c2ccccc2)n1C | 113%
